Screening data deposited in PubChem BioAssay by Fisher Drug Discovery Resource Center.
Only some compounds are listed: those with a hit (about 0.24% of all), similar ones and a draw of the others.
hcGAS lum = human cGAS inhibition; Q8N884; recombinant h-cGAS, ATP depletion, Kinase-Glo luminescence; inhibition, % at 12.5 µM; 290,000 compounds, 0.081% hits; AID 1259398;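 also: 0% = vehicle reaction and 100% = reaction without DNA for no activity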
Target sequence (Q8N884 whole entry, looked up): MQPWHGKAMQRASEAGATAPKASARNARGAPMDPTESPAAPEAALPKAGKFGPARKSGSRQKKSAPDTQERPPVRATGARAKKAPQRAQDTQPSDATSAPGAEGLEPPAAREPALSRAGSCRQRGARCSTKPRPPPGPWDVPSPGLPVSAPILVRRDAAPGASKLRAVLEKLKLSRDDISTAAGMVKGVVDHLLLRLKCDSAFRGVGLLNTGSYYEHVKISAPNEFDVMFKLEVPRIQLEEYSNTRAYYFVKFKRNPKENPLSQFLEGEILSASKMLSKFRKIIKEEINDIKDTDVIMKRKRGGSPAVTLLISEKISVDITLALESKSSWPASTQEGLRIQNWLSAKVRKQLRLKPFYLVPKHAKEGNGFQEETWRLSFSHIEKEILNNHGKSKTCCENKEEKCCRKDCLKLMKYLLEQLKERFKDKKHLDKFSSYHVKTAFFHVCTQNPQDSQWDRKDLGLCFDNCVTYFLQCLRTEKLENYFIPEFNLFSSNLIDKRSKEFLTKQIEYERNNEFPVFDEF
NPYLR7 agonist = mosquito NPYLR7 agonism; HEK293T NPYLR7/Galpha15, GCaMP6s calcium fluorescence; activation, % at 10 µM; 270,000 compounds, 0.15% hits; in the data active = activation above about 40%;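 also: 0% = vehicle and 100% = reference agonist at the receptor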
mcGAS inh = inhibitors of mouse cGAS | Q8C6L5 | recombinant cGAS, Kinase-Glo ATP depletion luminescence | inhibition, % at 12.5 µM | 160,000 compounds, 0.15% hits | AID 1259399;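 also: 0% = negative control wells and 100% = reference inhibitor with no enzyme activity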
Numbers without * were called inactive; ! = a repeat was not active. Rule as the data show it, unless noted: active = inhibition above about 40%; inactive = the rest.

What do the screens show for `Cc1ccc(C)n1-c1sccc1C(=O)O`?
hcGAS lum: 44*; NPYLR7 agonist: 25; mcGAS inh: 86*

What do the screens show for `COc1ccc(CN2CCN(Cc3cccn3-c3ncccn3)CC2CCO)c(C)c1C` (centres undefined)?
hcGAS lum: -6; NPYLR7 agonist: 49*; mcGAS inh: -9

How did CCc1nc2n(n1)C(=O)C(C(c1ccco1)N1CCCC(C)C1)S2 (centres undefined) do in these assays?
hcGAS lum: -3; NPYLR7 agonist: 0; mcGAS inh: -7

Results for Cc1nc(N)c(C#N)c(-c2cccs2)c1C ?
hcGAS lum: -1; NPYLR7 agonist: 1

Results for O=C(O)CN(CC(=O)O)Cc1cc2c(-c3ccccc3C(=O)O)c3cc(CN(CC(=O)O)CC(=O)O)c(=O)cc-3oc2cc1O ?
hcGAS lum: -3; mcGAS inh: -1

What do the screens show for `Cc1ccc(C=C(C#N)C(N)=S)s1`?
hcGAS lum: -3; NPYLR7 agonist: 0; mcGAS inh: -4

What do the screens show for `COC(=O)c1ccc(C=CC(=O)c2ccc(O)c(OC)c2)cc1`?
hcGAS lum: -4; NPYLR7 agonist: 0; mcGAS inh: 44*

What do the screens show for `Cc1cccc(NC(=O)CNC(=O)CNCc2ccc(F)cc2)c1`?
hcGAS lum: 0; NPYLR7 agonist: 36; mcGAS inh: 0

What do the screens show for `OC[C@@H](O)C(O[C@@H]1O[C@H](CO)[C@H](O)[C@H](O)[C@H]1O)[C@H](O)[C@@H](O)CO` (some centres undefined)?
hcGAS lum: -4

What do the screens show for `CCOc1cc(C=C2SC(=S)N(c3ccc(OC)cc3)C2=O)ccc1O`?
hcGAS lum: -7; NPYLR7 agonist: -4; mcGAS inh: -6

What do the screens show for `CCOC(=O)c1ccc(N=c2oc3cc(O)ccc3cc2-c2nc3ccccc3[nH]2)cc1`?
hcGAS lum: -3; NPYLR7 agonist: 120*; mcGAS inh: -6

Results for C=C(Br)CN(CC1CCCO1)CC1CCCO1 (centres undefined) ?
hcGAS lum: -9; NPYLR7 agonist: 4

Results for Cc1ccccc1-c1cnnc(NCC2COCCO2)n1 (centres undefined) ?
hcGAS lum: -2; NPYLR7 agonist: -4; mcGAS inh: 0

Results for Cc1cc(C)cc(C(=O)Oc2coc(CSc3nncn3C)cc2=O)c1 ?
hcGAS lum: -4; NPYLR7 agonist: -5; mcGAS inh: -7

What do the screens show for `CCOC(=O)NCCN1C(=O)SC(=Cc2cccs2)C1=O`?
hcGAS lum: -7; NPYLR7 agonist: -1; mcGAS inh: -7

What do the screens show for `Cc1cccc(C2=N/C(=C\c3cc4cc5c6c(c4oc3=O)CCCN6CCC5)C(=O)O2)c1`?
hcGAS lum: -7; NPYLR7 agonist: 117*; mcGAS inh: -7

Results for CC(C)(C)c1cc(NC(=O)c2cc(F)cc(C(F)(F)F)c2)n(-c2ccc(Br)cc2)n1 ?
hcGAS lum: -9; NPYLR7 agonist: 20; mcGAS inh: -8

How did CCn1cc(C(=O)O)c(=O)c2cnc(N3CCNCC3)nc21 do in these assays?
hcGAS lum: -4; NPYLR7 agonist: 70*!; mcGAS inh: -7

What do the screens show for `Cc1ccc(C2CC(c3cccs3)=NN2C(=O)Cn2cnc3c(cnn3CCO)c2=O)cc1` (centres undefined)?
hcGAS lum: -2; NPYLR7 agonist: 0

What do the screens show for `Cc1c(NC(=O)COC(=O)C(C#N)=Cc2ccc(N(C)C)cc2)c(=O)n(-c2ccccc2)n1C`?
hcGAS lum: -5; NPYLR7 agonist: 50*; mcGAS inh: -6

What do the screens show for `CN1C[C@H](NC(=O)c2cn3cc(Cl)ccc3n2)C[C@H]1CO`?
hcGAS lum: 0; NPYLR7 agonist: -5; mcGAS inh: -1

How did CCOC(=O)c1sc(NC(=O)c2ccoc2C)nc1C do in these assays?
hcGAS lum: -2; NPYLR7 agonist: -1; mcGAS inh: -5

What do the screens show for `CC1(C)CC(c2nccn2CCOc2ccccc2)CCO1` (centres undefined)?
hcGAS lum: -5; NPYLR7 agonist: 2

What do the screens show for `COc1ccccc1N=c1oc2ccc3ccccc3c2cc1-c1nc2ccccc2[nH]1`?
hcGAS lum: -1; NPYLR7 agonist: -3

How did c1csc(-c2cnc3ccc(-c4ccncc4)nn23)c1 do in these assays?
hcGAS lum: 2; NPYLR7 agonist: 8; mcGAS inh: 5

What do the screens show for `Cc1cc(NCC(C)n2nc(C)cc2C)nc(N(C)C)n1` (centres undefined)?
hcGAS lum: -17; NPYLR7 agonist: 19

How did O=C1/C(=C/c2cccc(Br)c2)Oc2c1ccc(O)c2CN1CCN(CCO)CC1 do in these assays?
hcGAS lum: 6; NPYLR7 agonist: 52*; mcGAS inh: 10

Results for FC(F)(F)c1nc2c(Cl)cc(Cl)cc2[nH]1 ?
hcGAS lum: 56*; NPYLR7 agonist: 3
